Screening results (PubChem BioAssay)
An excerpt weighted towards active compounds, which were near 21% of everything screened.
SARS PLpro yeast = blocks SARS-CoV papain-like protease in a yeast assay. S. cerevisiae expressing SARS-CoV PLpro, growth rescue. Potency, µM (doses to about 32.9 µM), for the others: at the highest dose activity, positive = growth rescue, most hits filed as activators. 0.19% of 330,000 active. AID 485353; also: potency is read from the fitted curve at half-maximal effect; 0% is about no effect; nearly all actives have a fitted effect of over 55% in size
Pf growth 48h = inhibits P. falciparum growth in the first generation, 48 h | P. falciparum luciferase growth in erythrocytes, 48 h | Potency, µM (series often up to 28.7 µM), for inactives: at the highest dose activity change, negative = inhibition, most hits filed as inhibitors | 5.9% of 310,000 active | AID 504832; active = well fitted inhibition curve with a large enough effect; inconclusive = small, poorly fitted or top-dose-only effect, or another doubt; inactive = no such curve, though single readings can be large or run the other way; also: potency is read from the fitted curve at half-maximal effect; % is scaled to controls: 0 for no effect and ±100 for the full control effect
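Read-out is firefly luciferase luminescence from an integrated reporter in P. falciparum, so falling signal marks reduced parasite growth. Infected erythrocytes were at 2% hematocrit and 0.1% parasitemia (final) in Albumax-supplemented RPMI 1640.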
CHX counter = counter-screen hit for Shiga toxin inhibitors, cycloheximide; cell reporter, cycloheximide protein synthesis inhibition counterscreen; max response, %; 12% of 300,000 active; AID 2314; in the data active = max response mostly above about 13%, no sharp cut-off; inactive = mostly below about 14%; also: read at 38.3 µM for the half of the compounds with a filed dose; 0% is about no effect
Shiga inhibitor = blocks Shiga toxin action in Vero cells; Vero cells, Shiga toxin protein synthesis inhibition reporter; inhibition, % at 38.7 µM; 9.2% of 290,000 active; in the data active = inhibition mostly above about 28%, no sharp cut-off; inactive = mostly below about 43%; also: 0% is about no effect
NS1 function inh = blocks influenza NS1 protein function; Potency, µM (top dose mostly 46.1 µM), without a hit: at the top dose activity, positive = more growth; 0.4% of 270,000 active; AID 2326; also: potency is read from the fitted curve at half-maximal effect; actives are rising curves; nearly all actives have a fitted effect of over 50% in size
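Read-out: OD600 growth recovery of NS1-expressing budding yeast. Cells grown overnight at 30C in -URA glucose medium, washed, resuspended and diluted 1:100 in 2% galactose assay medium, pH 6.0. Same strain lacking NS1 served as positive control.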
Pf growth 96h = inhibits malaria parasite growth, 96 h; P. falciparum luciferase reporter growth, 96 h; Potency, µM (doses to about 28.7 µM), inactives show at the highest dose activity change, negative = inhibition, most hits filed as inhibitors; 6.9% of 320,000 active; active = well fitted inhibition curve with a large enough effect; inconclusive = small, poorly fitted or top-dose-only effect, or another doubt; inactive = no such curve, though single readings can be large or run the other way; also: potency is read from the fitted curve at half-maximal effect; % is scaled to controls: 0 for no effect and ±100 for the full control effect
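Two parasite generations (96 h, 37 C, 5% CO2) of compound exposure in infected erythrocytes (0.05% parasitemia, 2% hematocrit). Luciferase-reporter P. falciparum; decreased luminescence indicates inhibited growth, aimed at apicoplast-acting delayed death.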
Numbers without * were called inactive; u = inconclusive; x = not tested or not shown; [ ] = another dose, or the depositor's remark. Unless noted, calls follow the shape of the full dose curve.

SMILES	SARS PLpro yeast	Pf growth 48h	CHX counter	Shiga inhibitor	NS1 function inh	Pf growth 96h
Cc1cc(C)cc(NC(=O)C(OC(=O)c2cc[n+]([O-])cc2)c2ccccc2)c1 (stereo not drawn)	0.3%	-2.8%	x	x	x	0.5%
COc1ccc(Cl)cc1-c1n[nH]c(=S)n1C	12.6%	x	-3.8	-14.5	12.0%	u
c1ccn2c(SCc3cn4ccsc4n3)nnc2c1	7.9%	198.5%	40.4*	54.1*	-3.6%	x
COc1cc(C(=O)NC(CCSC)C(=O)OCC(=O)C(C)(C)C)cc(OC)c1OC (stereo not drawn)	-0.3%	-1.1%	30.0	52.7*	x	21.3%
Cc1nc(CN(C)C(=O)c2cc(COc3ccc4ncccc4c3)on2)cs1	-0.6%	-17.6%	11.1	19.3	-3.3%	-23.3%
Cc1ccc(C)c(NS(=O)(=O)c2ccc(-c3ccc(=O)[nH]n3)o2)c1	0.0%	29.5%	-1.2	-1.2	-6.3%	u
Cc1ccc2oc(C(=O)N3CCC(O)(c4ccccc4)CC3)c(C)c2c1	-17.6%	u	11.5*	17.9	-22.2%	10.4µM*
CCOC(=O)C1CCN(C(=O)Nc2ccc(OC)c(OC)c2)CC1	10.9%	6.7%	6.8	-11.5	-7.3%	10.3%
CC(=O)N1CCc2c(sc3c2c(=O)n(-c2ccccc2)c(=O)n3Cc2ccccc2Cl)C1	2.6%	u	-5.7	-6.0	11.7%	11.7µM*
Clc1ccc(/C=C/c2nc3ccccc3[nH]2)cc1	-28.4%	-85.4%	7.5	-11.6	-60.7%	-53.8%
Cc1ccc(-n2nc3c(N4CCC(C(=O)N5CCCCCC5)CC4)nnc(C)c3c2C)cc1	-1.6%	u	-3.9	18.1	5.3%	11.7µM*
O=C(c1ccccc1Cl)N1CCC(N2CCC(C(=O)N3CCCC3)CC2)CC1	-3.2%	13.9%	23.7*	36.0	-1.5%	u
COc1cccc(NC(=O)CNC(=O)c2ccc(OC)c(OC)c2)c1	0.7%	18.1%	-0.6	15.8	-0.9%	14.0%
O=S(=O)(c1ccc(Cl)c(C(F)(F)F)c1)N1CCN(CC(O)COc2ccccc2F)CC1 (stereo not drawn)	-2.7%	u	-6.1	-14.1	-13.2%	u
CC(=O)NC(c1cc(F)c2cccnc2c1O)C(C)C (stereo not drawn)	3.9%	u	x	x	x	u
CCc1cccc(NS(=O)(=O)c2c(C)n[nH]c2C)c1	-3.2%	u	-2.0	-2.1	8.8%	13.1µM*
CCOC(=O)C1(CCCc2ccccc2)CCN(C(=O)C2CCCN(C(N)=O)C2)CC1 (stereo not drawn)	-0.7%	u	-1.5	-3.9	-5.6%	13.1µM*
C=CCN1C(=O)c2ccccc2Sc2ccc(C(=O)N3CCN(C)CC3)cc21	1.4%	u	1.1	-3.7	-11.4%	9.28µM*
CC(=O)N(C(C)=O)S(=O)(=O)c1ccc(N=NN2CCCCC2)cc1	20.9%	0.4%	-0.6	10.1	2.3%	36.8%
Cn1cc(C(=O)N/N=C/c2ccc3c(c2)OCO3)c2ccccc21	-0.9%	9.9%	39.8*	57.9*	-12.8%	-7.2%
CCN(CCNCC(O)COc1ccccc1C(C)C)c1cccc(C)c1 (stereo not drawn)	-3.6%	3.29µM*	-4.1	-6.8	2.6%	5.22µM*
Oc1ccc(Br)cc1-c1cc(-c2ccccc2Cl)[nH]n1	-0.3%	2.94µM*	19.1*	42.5*	-0.7%	4.15µM*
O=C(c1cccs1)N1CCC(c2nc3c(nnn3Cc3ccccc3Cl)c(=O)[nH]2)CC1	3.2%	10.4µM*	-2.4	-7.4	-2.1%	0.0%
O=C1CSC(=Nc2ccc(F)cc2)N1	0.2%	u	-3.6	-3.3	6.3%	u
CNCC(N)C(=O)O (stereo not drawn)	x	x	-3.8	-9.9	x	x
SMILES	SARS PLpro yeast	Pf growth 48h	CHX counter	Shiga inhibitor	NS1 function inh	Pf growth 96h
Cc1ccc(-c2cn3nc(C)c(C)nc3n2)cc1	-2.1%	-1.7%	23.8*	31.9*	-4.7%	u
COc1ccc(OC)c(C2CC(c3ccccc3)=NN2C(=S)Nc2ccccc2)c1 (stereo not drawn)	-1.3%	2.33µM*	8.4	30.7	2.9%	u
CC1=NN(C(N)=S)C(=O)C1N=Nc1ccc(Cl)cc1Cl (stereo not drawn)	-20.5%	u	25.4*	76.6*	-98.4%	u
O=C(Nc1cccnc1)c1ccc(-c2ccc(Cl)cc2)o1	-9.6%	19.9%	66.1*	72.5*	x	-11.7%
Cc1ccc(S(=O)(=O)c2nc(-c3ccccc3)oc2SCC(=O)NCC2CCCO2)cc1 (stereo not drawn)	0.7%	10.4µM*	-1.0	-14.1	14.0%	11.7µM*
Cc1ccc(-c2nn(-c3ccccc3)cc2C(=O)N2CCN(c3ccccn3)CC2)cc1	-0.2%	u	32.6	42.2*	x	u
Cc1ccc(C(=O)/C=C/NNC(=O)c2ccccc2O)cc1	-8.3%	15.6%	12.8	20.9	13.0%	-20.5%
O=C(CCC1CCCN(C(=O)c2cccc(F)c2)C1)N1CCN(c2ccccn2)CC1 (stereo not drawn)	4.3%	-17.4%	0.3	12.2	-1.6%	-19.1%
COc1cccc(/C(O)=C2/C(=O)C(=O)N(CCN3CCOCC3)C2c2cccs2)c1 (stereo not drawn)	-1.4%	20.9%	23.0*	19.6	0.8%	x
COCCCN=C1NN=C(c2cc(C)n(-c3ccccc3F)c2C)CS1	-3.9%	-40.2%	18.9	49.6	x	-143.9%
Cc1ccc(C(=O)Nc2cnc3ccccn3c2=O)cc1	-15.3%	204.9%	40.8*	102.9*	-49.2%	x
COc1ccc(CN2C3CCCC2CC(NC(=O)Nc2ccccc2C)C3)cc1 (stereo not drawn)	7.8%	u	1.3	-2.4	-5.3%	u
Cc1cc(-c2ccccc2)nc(Oc2ccc(C(C)(C)C)cc2)c1S(C)(=O)=O	-5.9%	u	-0.8	-3.1	21.7%	13.1µM*
O=C(NC(=S)Nc1nc2c(s1)CCCC2)c1ccc(C(=O)c2ccccc2)cc1	-14.7%	-1.6%	16.9	12.1	11.7%	3.8%
Cc1c(NC(=O)c2cc(-c3ccc(Cl)c(Cl)c3)on2)c(=O)n(-c2ccccc2)n1C	2.9%	9.8%	-2.4	-6.1	12.4%	37.3%
O=C(CNC(=O)c1cccc(Cl)c1)NCC(c1cccs1)N1CCOCC1 (stereo not drawn)	1.2%	-0.1%	x	x	x	8.3%
COc1ccc(NC(=O)c2c(N)no[n+]2[O-])cc1	1.2%	48.3%	16.1*	48.4	x	u
CN(C)C(CNC(=S)Nc1cccc(Cl)c1)c1ccccc1 (stereo not drawn)	-8.0%	u	-4.7	-2.0	x	u
Cc1ccc(NC(=S)N(CCN2CCOCC2)Cc2ccccc2F)cc1Cl	1.2%	11.7µM*	3.0	10.7	x	u
Cc1cccc(C)c1NC(=O)C1c2cccc[n+]2CC(=O)N1Cc1cccs1 (stereo not drawn)	3.3%	0.0%	-0.3	-13.3	x	42.2%[1.15 µM]
Cc1ccc(C)c(N2CCN(c3ncnc4c3cnn4-c3ccccc3)CC2)c1	3.3%	x	-0.3	13.3	6.9%	-18.2%
COc1ccc(CNC(=O)c2cc3c(=O)n4cccc(C)c4nc3n(CC3CCCO3)c2=N)cc1 (stereo not drawn)	0.4%	u	-1.9	-8.0	8.4%	5.22µM*
COc1ccccc1Nc1ccc([N+](=O)[O-])cc1N	-6.9%	25.2%	10.7	-8.5	-2.6%	87.6%
